Assay outcomes as filed in PubChem.
Pf growth 96h – P. falciparum growth inhibition at 96 hour, primary screen for plastid delayed-death inhibitors; P. falciparum luciferase reporter growth, 96 h; Potency, µM (highest dose often 28.7 µM), for inactives: top-dose activity change, negative = inhibition, usual class: inhibitors; 320,000 compounds, 6.9% hits; further: on the % scale 0 is the no-effect control and ±100 the full control effect
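Delayed-death screen, second-generation endpoint: infected erythrocytes, 2% hematocrit, 0.05% parasitemia final; 96 hours at 37 C, 5% CO2; luciferase detection reagent; luminescence decrease equals reduced growth.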
SARS PLpro yeast – SARS-CoV PLP inhibition in yeast; AID 485353; Potency, µM (titrated, usually from 32.9 µM), for inactives: at the top dose activity, positive = growth rescue, usual class: activators; S. cerevisiae expressing SARS-CoV PLpro, growth rescue; 330,000 compounds, 0.19% hits; calls by dose curve; further: 0% is about no effect; nearly all actives have a fitted effect of over 55% in size
NS1 inh – influenza NS1 inhibition. Potency, µM (top dose mostly 46.1 µM), for inactives: at the highest dose activity, positive = more growth. 270,000 compounds, 0.4% hits; calls by dose curve; further: actives are rising curves; nearly all actives have a fitted effect of over 50% in size
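S. cerevisiae expressing influenza A NS1, grown in glucose, washed, then diluted 1:100 into pH 6.0 -URA galactose medium with 23 nl compound. Growth recovery read as OD600; NS1-free strain serves as control.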
Pf growth 48h – P. falciparum growth inhibition at 48 hours (one generation) | 310,000 compounds, 5.9% hits | Potency, µM (highest dose often 28.7 µM), for the others: top-dose activity change, negative = inhibition, usual class: inhibitors | P. falciparum luciferase growth in erythrocytes, 48 h; further: on the % scale 0 is the no-effect control and ±100 the full control effect
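Growth was read as firefly luciferase luminescence after a 48 h, 37 C, 5% CO2 exposure of compounds to reporter-bearing P. falciparum cultures (0.1% parasitemia, 2% hematocrit final) in Albumax-supplemented RPMI 1640.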
The depositor's hits bear a star; ? = inconclusive; / = not tested or not shown. This is a sample that favours compounds with a hit; in the whole collection about 10% have one here. Unless noted, the call rests on the fitted dose curve; in most records, active means well fitted inhibition curve with a large enough effect; inconclusive means small, poorly fitted or top-dose-only effect, or another doubt; inactive means no such curve, though single readings can be large or run the other way. Potency means the concentration at half of the fitted maximal effect.

SMILES	Pf growth 96h	SARS PLpro yeast	NS1 inh	Pf growth 48h
CCN(Cc1nc2ccccc2c(=O)[nH]1)C(=O)c1cccc(OCc2c(C)noc2C)c1	?	2.2%	/	6.57µM*
Fc1ccc(-n2nnc(-c3cccnc3)n2)cc1	97.6%	-1.3%	-5.8%	112.8%
CCCCn1c(CN(C)Cc2ccccc2)nc2c1c(=O)n(C)c(=O)n2C	-1.8%	-0.6%	-17.7%	13.1µM*
Cc1ccc(C)c(OCCC(=O)OCC(=O)NCCc2ccc(S(N)(=O)=O)cc2)c1	33.8%	-0.4%	/	2.2%
CC(=O)NC1C(=O)N(CCc2ccccc2)c2ccc(Br)cc21 (stereo unspecified)	1.85µM*	-6.7%	29.2%	/
O=C(CSc1nnnn1-c1cccnc1)Nc1cccc(Cl)c1	44.9%	0.7%	-24.4%	3.9%
O=C(c1ccc(OC2CCN(Cc3ccccn3)CC2)cc1)N1CCC[C@H]1CO	3.7µM*	3.8%	2.8%	-0.6%
CCC(=O)Nc1c(C#N)c2nc3ccccc3nc2n1C1CCCCC1	?	-0.8%	9.1%	?
CCOC(=O)c1cnc2c(OC)cccc2c1N1CCN(c2ccccn2)CC1	44.0%	-0.7%	-6.5%	13.2%
COc1ccc(OC)c(C(=O)CN2C(=O)C(=O)N(C3CCCC3)C2=O)c1	/	-4.6%	/	/
O=C(O)[C@H](C1NCCS1)N1Cc2ccccc2C1 (stereo partly specified)	/	/	1.1%	/
CCOC(=O)CC1COCCN1C(=O)c1cc(COc2ccc(F)cc2Cl)on1 (stereo unspecified)	?	-4.7%	-24.9%	?
CCC1CCCCN1C(=O)COC(=O)c1ccc(Br)o1 (stereo unspecified)	?	-1.5%	/	-17.0%
COc1cc(C2NC(=O)NC(C)=C2C(=O)OC2CCCCC2)cc(Br)c1O (stereo unspecified)	13.1µM*	1.7%	-4.4%	/
CCOc1ccccc1N1CCN(C(=O)c2cc(S(=O)(=O)N(C)C)ccc2N2CCCC2)CC1	?	-2.8%	/	10.4µM*
CCN1CCN(CCCNC(=O)c2ccc3c(c2)NC(=O)c2ccccc2S3)CC1	8.28µM*	-1.7%	-9.2%	14.7µM*
O=C(NC1CCS(=O)(=O)C1)c1ccc2c(c1)OCO2 (stereo unspecified)	22.2%	-1.8%	/	0.6%
S=C(Nc1ccccc1)Nc1nc2ccccc2n1CCOc1ccccc1	0.0%	28.3%	-21.3%	?
Cc1cc(C)nc(NC(=O)C(c2ccccc2)c2ccccc2)n1	59.7%	10.6%	4.9%	3.3%
CCCN1C(=O)SC(CC(=O)Nc2ccc(C)cc2)C1=O (stereo unspecified)	?	11.2µM*	-44.7%	-12.2%
CC(=O)Nc1ccc(C(=O)COC(=O)CCc2ccccc2)c(F)c1	?	-11.1%	/	-7.5%
CCCC(=O)N(CCc1ccc(OC)cc1)Cc1nc2ccccc2c(=O)[nH]1	10.4µM*	6.9%	-5.3%	/
CC[n+]1c(C)sc2c3ccsc3ccc21	32.7%	1.9%	/	14.7µM*
Cc1noc(C)c1C(=O)N1CCCC(Nc2ccc(C(C)C)cc2)C1 (stereo unspecified)	44.2%	2.2%	8.0%	0.0%
CC(Sc1n[nH]c(=O)n1Cc1ccccc1)C(=O)NCC1CCCO1 (stereo unspecified)	6.2%	-5.4%	/	3.7%
SMILES	Pf growth 96h	SARS PLpro yeast	NS1 inh	Pf growth 48h
COc1cc2nc(Nc3ccc(C)c(C)c3)nc(N)c2cc1OC	0.9%	-1.7%	-1.6%	0.522µM*
Cc1cc(C(=O)NCC(c2ccco2)N2CCCC2)c2ccccc2n1 (stereo unspecified)	10.4µM*	-2.5%	/	?
CCOc1ccc(NC(=O)COC(=O)CCN2C(=O)C3CC=CCC3C2=O)cc1OCC (stereo unspecified)	?	-7.8%	/	?
Cc1nn(C2CCS(=O)(=O)C2)c(Cl)c1/C=C/C(=O)OCC(=O)c1cc(C)n(-c2ccc(F)cc2)c1C (stereo unspecified)	?	22.8%	?	14.7µM*
CCN(CC)CCC(c1ccc2c(c1)OCO2)c1c(O)cc(OC)cc1OC (stereo unspecified)	2.94µM*	2.0%	-1.0%	1.47µM*
CC(=O)c1c(N2CCN(C)CC2)[nH]c(-c2ccccc2)nc1=S	115.6%	2.4%	15.6%	1.65µM*
COc1ccc(Nc2nnc(-c3ccc(C)cc3)c3ccccc23)cc1C(=O)N1CCCCC1	1.17µM*	18.0%	-21.0%	6.57µM*
C[C@]12c3[nH]c4cc(-c5ccco5)ccc4c3CCN1C(=O)[C@@H](CC(=O)NCCC1=CCCCC1)C[C@@H]2C(=O)N1CCOCC1	/	2.1%	/	/
